The panel holds about 83,000 compounds, 20% with a hit somewhere; the sample as a whole holds those more often.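 The test compound was applied at a single concentration to cells in 96-well plates for 48 hours, and percent growth was recorded.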 A number with no mark means an inactive call. Calls of active or inactive are those of the source.

This assay relates to NCI-H522 lung. The experiment in a line: NCI-60 one-dose screen, 48 h (100 = growth as untreated, 0 = no growth, -100 = all killed). The note with it: 10 µM unless noted. The procedure:
Growth inhibition of the NCI-H522 human Non-Small Cell Lung tumor cell line is measured as a screen for anti-cancer activity. Cells are grown in 96 well plates and exposed to the test compound for 48 hours. Compounds are tested at a single concentration, which is 10^-5 M for most compounds. The reported endpoint is percent growth (GI% or GIPRCNT), where numbers from 0 - 100% represent growth inhibition, and numbers from -100% - 0 represent cell death. For example, a value of 40 represents 60% growth inhibition. A value of 0 means no net growth occurred over the course of the experiment. A value of -40 indicates 40% of cells at the beginning of the experiment died by the end of the experiment. A value of -100 means all cells are dead at the end of the experiment.
NCI-60 Human Tumor Cell Lines Screen was performed using the standard one-dose NCI protocol, which is described in more detail at https://dtp.cancer.gov/discovery_development/nci-60/default.htm.
Compounds with GIPRCNT values below 10 were considered active. Activity score was based on GIPRCNT using the following formula: […]
Score is 0 for GIPRCNT values of 100 or above, 50 for GIPRCNT values of 0, and 100 for GIPRCNT values of -100.
Regarding `CC(C)(C)c1cc(/C=N/NC(=O)c2ccccc2NC(=O)c2cccs2)c(O)c(C(C)(C)C)c1`, the growth is 27.8%.

Consider `COc1cc(/C(C)=C(\c2ccc(Cl)cc2)c2ccc(OCCN3CCCC3)cc2)ccc1F`, for which the growth was 80%.

In the case of `CCN(CC)c1ccc(/C=N/NC(=O)CSc2nc3ccccc3c(=O)n2Cc2ccc(S(N)(=O)=O)cc2)c(O)c1`, the growth was -26.1% (active).

Turning to `C=C1C(=O)O[C@H]2[C@H]1CC/C(CNC(=O)c1cccc3ccccc13)=C\CC[C@@]1(C)O[C@@H]21`, the growth was -46.7% (active).

For `CCCCCN1C=C/C(=C\C(=O)N(C)c2ccc(Oc3ccccc3)cc2)c2ccccc21`, the growth was 61.1%.

Take `O=S(=O)(NCCCNc1nccc(-c2c(-c3cccc(F)c3)nc3sccn23)n1)c1cccc(F)c1`: the growth was 21.9%.

Turning to `Cc1nn(-c2ccccc2)c(Cl)c1/C=C/C(=O)c1ccc(F)cc1`, the growth is 69.4%.

As to `CC(=O)c1cc2c(N)c(C(=O)Nc3cccc4ccncc34)sc2nc1C`, the growth was 96%.

In the case of `CNC(=O)c1cccc(Cn2nc(C)c(NC(=O)c3ccc(COc4ccc(C(F)(F)F)cc4C)cc3)c2C)c1`, the growth is 33%.

Take `COc1cc(C2C3=C(COC3=O)N(CCO)c3cc4c(cc32)CCC4)cc(OC)c1OC` (stereo not given): the growth is -26.7% (active).

With `CCNc1nc2cc(Nc3ccnc4cc(Cl)ccc34)ccc2o1`, the growth was 61.9%.

`COC(=O)C1=C(C(=O)ON)C2C=CC1(C(Cc1ccccc1)Nc1ccccc1)O2` (stereo not given): the growth is -77.4% (active).

Consider `CCc1c(Cl)nc(N)nc1Nc1ccc(C)c(C)c1`, for which the growth was 81.9%.

In the case of `CC1(C)CC[C@]23CC[C@]4(C)[C@H](CC[C@@H]5[C@@]6(C)CCCNC(C)(C)[C@@H]6CC[C@]54C)[C@H]2[C@H]1OC3`, the growth is 9.35% (active).

As for `N=C1C(c2nc3ccccc3s2)=C(O)CN1c1cc(Cl)cc(Cl)c1`, the growth is 86.5%.

In the case of `CCOC(=O)c1cc(C#N)n2ccc3ccccc3c12`, the growth is 92.2%.

For `O=C(CCN1CCCC1)Nc1ccc2c(NCCc3ccccc3)c3ccccc3nc2c1`, the growth was -33.4% (active).

Turning to `Cc1cccc(-c2cn3ccnc3c(-c3ccc4ncn(Cc5ccccc5)c4c3)n2)c1`, the growth was 71.6%.

With `CC(=O)N1N=C(c2ccc(-n3ccc(C(F)(F)F)n3)c(F)c2)CC1c1ccc[nH]1` (stereo not given), the growth is 77.2%.

On to `CCOC(=O)[C@@H]1CCCN(S(=O)(=O)c2ccc(S(=O)(=O)N(CC)CC)c(F)c2)C1`, for which the growth was 65.3%.

As to `O=C1NN(C(=O)c2ccccc2)C(c2ccc(Cl)c(Cl)c2)=C/C1=C\c1ccc([N+](=O)[O-])cc1`, the growth is 63.8%.

`C#Cc1cccc(NC(=O)c2cccc(NC(=O)CCl)c2)c1`: the growth was -65.8% [8.25 µM] (active).

Turning to `Oc1ccc(C2c3ccccc3Oc3ccccc32)c2cccnc12`, the growth was 25%.

`CCCCN1C=CCN(CCCC)C1`: the growth was 47.7%.

For the molecule `COc1cc(/C=C2\COc3ccc(-c4ccccc4)cc3C2=O)cc(OC)c1`, the growth was 39.2%.

`COc1cccc(-c2cc(C(=O)Nc3ccc(/C=C/c4ccc(OC5CCN(C)CC5)cc4)cc3)ccc2OC)c1`: the growth is -46.3% (active).

`CCN(CC)CC[n+]1cc2cc(OC)c(OC)cc2c2ccc3cc4c(cc3c21)OCO4`: the growth was -19.1% (active).

Turning to `Cn1c(-c2c(N)n(CCCN3CCOCC3)c3nc(C#N)c(C#N)nc23)nc2ccccc21`, the growth is 77.4%.

Regarding `O=C(O)c1ccc2c(c1)C(=O)N(Cc1ccccc1)C2=O`, the growth is 91.4%.

In the case of `COc1ccc(/C=N/NC(=O)c2cnn3c2NC(c2ccccc2)C3)cc1OC` (stereo not given), the growth was 42.8%.

`COCc1cnccc1NC1CCCCCC1`: the growth is 89.9%.

In the case of `COc1cccc(-c2ccc3c(c2)NC(=O)/C3=C\c2ccc[nH]2)c1`, the growth was 10.4%.

With `COc1cc(CC(=O)n2ncc3ccc(N)cc32)cc(OC)c1OC`, the growth was 85.6%.

Regarding `Cc1cc2nc3c4cccc(O)c4n(CCN(C)C)c3nc2cc1C`, the growth was 31%.

Take `O=S(=O)(NCCNc1nccc(-c2c(-c3cccc(O)c3)nc3occn23)n1)c1ccc(Cl)cc1`: the growth was 98.6%.

For the molecule `Clc1ccc(-c2ccc(CNCC3CCNCC3)o2)c(-c2ccccc2)c1`, the growth is -70.7% (active).

As to `CCCCCN1C=C/C(=C\C(=O)N(C)c2ccc(OC(F)(F)F)cc2)c2ccccc21`, the growth is 78.5%.

Consider `O=C1/C=C/[C@@H](O)[C@@H]2C[C@@H](O)C[C@H]2/C=C/CCC[C@H](CCc2cccc3ccccc23)O1`, for which the growth was -25.8% (active).

Consider `CCCCCCCCO/N=C\c1c2c(O)c3c(O)c(C)c4c(c3c1O)C(=O)C(C)(O/C=C\C(OC)C(C)C(OC(C)=O)C(C)C(O)C(C)C(O)C(C)/C=C\C=C(\C)C(=O)N2)O4` (stereo not given), for which the growth is 5.64% (active).

Consider `CC(=O)[C@@H]1CC[C@]2(C(N)=O)CC[C@]3(C)[C@H](CC[C@@H]4[C@@]5(C)CCCNC(C)(C)[C@@H]5CC[C@]43C)[C@@H]12`, for which the growth was 107%.

Values taken from PubChem BioAssay (NCI).
